Active and inactive are the calls of the source. Unless noted, how the calls were made is not given here.

Consider 16 compounds from PubChem BioAssay.

In experiment [1] the test system is XIP peptide (Xip251-270) binding. The experiment is described as follows: XIP fragment 251-270 binding compounds – biochemical, small-molecule microarray, fluorescence 635/667 nm, 0.1 µg/mL protein, primary screen (AID 1182). As to conditions: fluorescent protein binding, 635 nm, higher = more signal, called active from +8 up or from −8 down.
Experiment [2] has as its system XIP peptide (Xip251-270). Kind of experiment: compounds binding XIP fragment 251-270 – biochemical, small-molecule microarray, fluorescence 635/667 nm, 0.5 µg/mL protein, primary screen (AID 1183). Conditions: fluorescence 635 nm, higher = more signal.
Experiment [3] in a line: blood-stage malaria parasite viability loss – strain 3D7, DAPI fluorescence, 100 nL, primary screen (AID 1184).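 Further: parasites grown inside human red blood cells in medium with human serum.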 Conditions: P. falciparum 3D7 growth, 3 d, higher = more signal.
Experiment [4] addresses Homeobox protein Hox-A13 (Mus musculus) (UniProt Q62424). Kind of experiment: disruptors of Hoxa13 oligonucleotide interaction – biochemical, fluorescence polarization, labeled oligonucleotide, primary screen (AID 1185). Conditions: Hoxa13:DNA binding, 15 min, higher = more signal, called active from +8 up or from −8 down.
Experiment [5] can be described thus: blockers of DNA damage checkpoint Chk1 activation – imaging, HeLa, hydroxyurea, phospho-Chk1 antibody, percent positive cells, primary screen (AID 1186). Conditions: hydroxyurea-induced phospho-Chk1 immunofluorescence imaging, higher = more signal.
The nature of experiment [6]: blockers of DNA damage checkpoint Chk1 activation – imaging, HeLa, hydroxyurea, phospho-Chk1 nuclear intensity, primary screen (AID 1187). As to conditions: hydroxyurea-induced phospho-Chk1 immunofluorescence imaging, higher = more signal.

Sequence of Homeobox protein Hox-A13 (Mus musculus) (Q62424 whole entry, looked up): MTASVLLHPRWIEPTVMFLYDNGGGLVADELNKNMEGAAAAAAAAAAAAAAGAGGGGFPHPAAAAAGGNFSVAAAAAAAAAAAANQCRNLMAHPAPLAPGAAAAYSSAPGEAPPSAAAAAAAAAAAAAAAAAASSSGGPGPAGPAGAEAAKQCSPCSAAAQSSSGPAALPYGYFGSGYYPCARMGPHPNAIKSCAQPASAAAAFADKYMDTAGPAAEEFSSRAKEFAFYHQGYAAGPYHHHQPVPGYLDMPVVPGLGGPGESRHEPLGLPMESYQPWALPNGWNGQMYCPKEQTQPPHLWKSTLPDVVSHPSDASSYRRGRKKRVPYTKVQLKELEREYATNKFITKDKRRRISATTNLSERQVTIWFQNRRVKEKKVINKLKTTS

As to `[N-]=[N+]=Nc1ccccc1C[C@@]1(C(=O)NCC(O)CO)N=C(c2ccc(OCCCO)cc2)O[C@@H]1c1ccccc1N=[N+]=[N-]` (stereo partly specified), the composite z-score in experiment [1] is 0.0609 (inactive); in experiment [2], 0.0519. The z-score in experiment [3] is -2.15; in experiment [4], -2.28 (inactive); in experiment [5] it was -0.0996 (inactive); in experiment [6], 0.263 (inactive).

With `C=C(CCCC)/C(=C/C[C@@H](OC(C)=O)c1ccc(OCCO)cc1)c1cc(C(=O)OC)ccc1OC`, the composite z-score is 0.952 (inactive) in experiment [1] and 0.633 in experiment [2]. In addition, the z-score was -3.06 in experiment [3], -4.07 (inactive) in experiment [4], 0.526 (inactive) in experiment [5] and 0.765 (inactive) in experiment [6].

Take `C=CCNC(=O)[C@@H]1[C@H]2C(=O)O[C@H](c3ccccc3)[C@H](c3ccccc3)N2[C@H](c2ccc(OCCO)cc2)[C@@]12C(=O)N(C(=O)OCCOC)c1ccccc12`: the composite z-score in experiment [1] is 1.44 (inactive); in experiment [2], 0.718. Besides, the z-score is -0.643 in experiment [3], -3.58 (inactive) in experiment [4], -0.0546 (inactive) in experiment [5] and 0.0358 (inactive) in experiment [6].

Take `CC(CO)N1C(=O)[C@@H]2[C@H]3C(=O)OCC=C[C@H]3OC23C=CCN(c2ccc4ccccc4c2)C(=O)[C@@H]13` (stereo partly specified): the values for the composite z-score in experiment [1] and in experiment [2] were -0.0975 (inactive) and 0.547, respectively. The z-score in experiment [3] is 0.48; in experiment [4] it was -4.49 (inactive); in experiment [5], -0.233 (inactive); in experiment [6], 0.0823 (inactive).

With `C=CC[C@]1(C(=O)NCCN2CCOCC2)N=C(c2ccc(OCCCO)cc2)O[C@H]1c1ccccc1`, the composite z-score was 0.212 (inactive) in experiment [1] and 0.492 in experiment [2]. Besides, the z-score in experiment [3] is -0.188; in experiment [4], -6.22 (inactive); in experiment [5], -0.116 (inactive); in experiment [6] it was 0.106 (inactive).

`CC(C)C[C@@H]1NC(=O)[C@H]2C[C@@H](C(=O)O)[C@@H](c3cccc(OCCO)c3)N2C1=O`: the composite z-score is 0.693 (inactive) in experiment [1] and 0.737 in experiment [2]. The z-score is -0.404 in experiment [3], -2.46 (inactive) in experiment [4], -0.03 (inactive) in experiment [5] and -0.134 (inactive) in experiment [6].

Regarding `CC(C)c1ccc(NN2C(C(O)C3=C[C@H]4C[C@@H](C3)C4(C)C)C=CC3C(=O)N(c4ccccc4)C(=O)C32)cc1` (stereo partly specified), the values for the composite z-score in experiment [1] and in experiment [2] were 1.35 (inactive) and 0.464, respectively. Besides, the z-score in experiment [3] was -0.0979; in experiment [4], -2.33 (inactive); in experiment [5], -0.0307 (inactive); in experiment [6] it was -0.257 (inactive).

Turning to `COc1ccc(CCNC(=O)[C@@]2(c3ccc([N+](=O)[O-])cc3)CC(=O)N(C3CCCCC3)[C@@H]2c2ccc(CO)cc2I)cc1`, the composite z-score in experiment [1] was 0.548 (inactive); in experiment [2] it was 0.671. The z-score in experiment [3] is -1.96; in experiment [4], -3.27 (inactive); in experiment [5], 0.129 (inactive); in experiment [6], 0.294 (inactive).

With `C=C(COC)/C(=C/C[C@@H](OC(C)=O)c1cccc(OCCO)c1)c1cnc2ccccc2c1`, the results for the composite z-score in experiment [1] and in experiment [2] were 0.281 (inactive) and 0.21, respectively. Further, the z-score was -3.1 in experiment [3], -5.52 (inactive) in experiment [4], 0.271 (inactive) in experiment [5] and -0.181 (inactive) in experiment [6].

For `C=C(COC)C(=O)CC[C@H](OC(C)=O)c1ccc(CO)o1`, the composite z-score is -0.153 (inactive) in experiment [1] and 0.626 in experiment [2]. Further, the z-score in experiment [3] is -0.689; in experiment [4] it was -4.72 (inactive); in experiment [5], -0.707 (inactive); in experiment [6], -0.842 (inactive).

Consider `COC(=O)[C@@]1(Cc2ccc(F)cc2)[C@H]2c3cc(C(=O)N4CCCC4)n(CCc4c[nH]c5cc(F)ccc45)c3C[C@H]2CN1C(=O)c1ccccc1`, for which the results for the composite z-score in experiment [1] and in experiment [2] were 0.0421 (inactive) and 0.684, respectively. The z-score in experiment [3] is -1.4; in experiment [4], -2.5 (inactive); in experiment [5], -0.332 (inactive); in experiment [6], -0.589 (inactive).

On to `C=CCNC(=O)[C@H]1[C@@H]2C(=O)O[C@@H](c3ccccc3)[C@@H](c3ccccc3)N2[C@@H](c2ccc(OCCO)cc2)[C@]12C(=O)N(C(=O)OCCOC)c1ccc(C#CCNC(N)=O)cc12`, for which the values for the composite z-score in experiment [1] and in experiment [2] were 0.797 (inactive) and 0.579, respectively. Also, the z-score in experiment [3] is 0.0978; in experiment [4], -1.67 (inactive); in experiment [5], -0.128 (inactive); in experiment [6], -0.209 (inactive).

On to `COC(=O)[C@@]1(Cc2ccccc2)[C@H]2c3cc(C(=O)N(C)C)n(Cc4ccc(Cl)c(C(F)(F)F)c4)c3C[C@H]2CN1C(=O)c1ccccc1`, for which the results for the composite z-score in experiment [1] and in experiment [2] were 0 (inactive) and 0.485, respectively. The z-score was -1.47 in experiment [3], -2.73 (inactive) in experiment [4], 0.435 (inactive) in experiment [5] and 0.444 (inactive) in experiment [6].

Consider `COCCOC(=O)N1C(=O)[C@@]2(c3cc(C#CCC(C(=O)OC)C(=O)OC)ccc31)[C@H](C(N)=O)[C@H]1C(=O)O[C@H](c3ccccc3)[C@H](c3ccccc3)N1[C@@H]2c1ccccc1OCCO`, for which the composite z-score was 0.286 (inactive) in experiment [1] and 0.575 in experiment [2]. The z-score in experiment [3] is -1.93; in experiment [4], -2.49 (inactive); in experiment [5], -0.663 (inactive); in experiment [6], -1.57 (inactive).

As to `COC(=O)c1c2oc(c1C(=O)OC)C(=O)N[C@H](Cc1ccccc1)Cn1cc(nn1)C1(CCCCC1)NC(=O)N[C@H](CO)CC2`, the composite z-score in experiment [1] is 0.772 (inactive); in experiment [2], -0.652. Besides, the z-score is 0.764 in experiment [3], -3.34 (inactive) in experiment [4], -0.0529 (inactive) in experiment [5] and -0.669 (inactive) in experiment [6].

For the compound `[N-]=[N+]=NCc1ccccc1[C@H]1OC(c2ccc(OCCCO)cc2)=N[C@@]1(CCS(=O)(=O)c1ccccc1)C(=O)NCCN1CCOCC1`, the composite z-score in experiment [1] is -0.0093 (inactive); in experiment [2], 0.816. For the same compound, the z-score in experiment [3] was -2.35; in experiment [4] it was -2.67 (inactive); in experiment [5] it was -0.0238 (inactive); in experiment [6], -0.0229 (inactive).
